PLK1 PBD inh: qHTS for Inhibitors of PLK1-PDB (polo-like kinase 1 - polo-box domain): Primary Screen; Plk1 PBD binding of FITC phosphopeptide, fluorescence polarization; Potency, µM, hits mostly inhibitors; 2.8% of 360,000 active; AID 720504, 2013; note: series mostly up to about 57 µM; nearly all actives have a fitted effect of over 65% in size
BAZ2B inh: qHTS Assay for Inhibitors of BAZ2B | AlphaScreen BAZ2B-H3K14Ac peptide displacement | Potency, µM (doses to about 114 µM), usual class: inhibitors | 4.4% of 360,000 active | AID 504333, 2011; note: nearly all actives have a fitted effect of over 60% in size
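Inhibition is scored as reduced AlphaScreen emission. The BAZ2B/b-H3(5-23)K14Ac complex (50 nM each) in PBS pH 7.4, 0.01% Tween-20 meets compound (up to 110 uM) for 30 min at RT before bead addition.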
JMJD2A Tudor: qHTS Assay for Inhibitors of JMJD2A-Tudor Domain; 4.4% of 390,000 active; Lysine-specific demethylase 4A (Homo sapiens), O75164; AID 504339, 2011; Potency, µM (top dose mostly 114 µM), most hits filed as inhibitors; AlphaScreen JMJD2A-Tudor / H3K4me3 peptide binding; note: nearly all actives have a fitted effect of over 50% in size
G9a block: qHTS Assay for Inhibitors of Histone Lysine Methyltransferase G9a. Histone-lysine N-methyltransferase EHMT2 (Homo sapiens), Q96KQ7. G9a H3K9 monomethylation, AlphaScreen, 2 h. Potency, µM (top dose mostly 102 µM), usual class: inhibitors. 8.8% of 350,000 active; note: nearly all actives have a fitted effect of over 75% in size
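Readings reflect AlphaScreen signal from monomethyl-H3K9 antibody detection. HMT at 20 nM; substrate b-H3K9 500 nM; cofactor SAM 20 uM; 2 h RT reaction; compounds tested as titrations in qHTS with 15 min preincubation.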
HP1b binding inh: HTS for Inhibitors of HP1-beta Chromodomain Interactions with Methylated Histone Tails | Chromobox protein homolog 1 (Homo sapiens), P83916 | 0.56% of 390,000 active | Potency, µM (titrated, usually from 114 µM), hits mostly inhibitors | AlphaScreen HP1-beta / biotin-H3K9me3 peptide binding; note: nearly all actives have a fitted effect of over 70% in size
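AlphaScreen: HP1-beta (50 nM) preformed 30 min with biotin-H3(1-18)K9me3 peptide (50 nM) in PBS pH 7.4, 0.01% Tween-20. Compound added for 30 min at RT, then streptavidin donor/nickel chelate acceptor beads (10 ug/mL) for 30 min.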
12-LOX inh: Primary qHTS assay for inhibitors of human arachidonate 12S-lipoxygenase (ALOX12): Round 2 | Polyunsaturated fatty acid lipoxygenase ALOX12 (Homo sapiens), P18054 | purified 12hLO, xylenol orange hydroperoxide absorbance | Potency, µM (series often up to 108 µM), actives largely listed as inhibitors | 1.1% of 580,000 active | AID 1671190, 2021
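Purified human 12hLO at 150 nM in 25 mM Hepes, 0.01% Triton X-100, pH 7.0, preincubated 15 min at room temperature with compound. Reaction started with 40 uM arachidonic acid, 30 min at room temperature. Hydroperoxide measured by Fe-xylenol orange, 573/405 nm absorbance ratio.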
A number is an active result; 0 = inactive; ? = inconclusive; - = not tested or not shown; ! = repeats disagree; [ ] = another dose, or the depositor's remark. An excerpt weighted towards active compounds, which were near 9% of everything screened. Calls come from the whole dose curve; as a rule, active = well fitted curve in the direction sought with a large enough effect; inconclusive = small, poorly fitted or top-dose-only effect, or another doubt; inactive = no such curve, though single readings can be large; an effect the other way counts as inactive or inconclusive.

SMILES	PLK1 PBD inh	BAZ2B inh	JMJD2A Tudor	G9a block	HP1b binding inh	12-LOX inh
Cc1ccc(NC(=O)CSc2nc3ccc(Br)cc3[nH]2)c(C)c1	-	0	0	8.9µM	0	0
C#CCOCCOCCOCCNc1nc(N2CCN(C(=O)[C@H](CCC(=O)O)n3cc(C(N)[C@H](C)CC)nn3)CC2)nc(N2CCN(C(=O)[C@H](Cc3ccc(O)cc3)n3cc(C(N)[C@H](C)CC)nn3)CC2)n1 (stereo partly specified)	0	50µM	40µM	0	0	-
Cc1ccc(NC(=O)C2=C(O)c3sccc3N(C)S2(=O)=O)cc1	0	0	?	0[12.7 µM]	0	0
COC(=O)c1sc(NC(=O)c2ccc(Cn3cc(Cl)cn3)o2)c(C#N)c1C	2.99µM	0	?	7.94µM	0	0
N#Cc1c(NC(=O)c2nc3ncccn3n2)sc2c1CCCCC2	0	0	0	0	0	0
O=C(O)C(c1c[nH]c2ccccc12)N1CCN(c2ncc(Br)cn2)CC1 (stereo unspecified)	-	-	-	-	-	0
CC(=O)Oc1ccc2c(c1)Oc1cc(OC(C)=O)ccc1C21OC(=O)c2ccccc21	6.7µM	0	0	0	0	-
O=C(Nc1ccc2ncnc(N3CCCC3)c2c1)c1ccc(F)c(F)c1	-	-	-	-	-	0
C/C(=N\NC(=O)c1cccnc1)c1nnn(-c2nonc2N)c1C	0	0	0	50µM	0	0
Cn1c(C(=O)NCCc2ccco2)cc2cc(S(=O)(=O)N3CCCCC3)ccc21	-	-	-	-	-	0
Cc1ccc2ccc(C(Nc3ccccn3)c3ccccc3)c(O)c2n1 (stereo unspecified)	?	?	?	14µM	0	?
COc1ccc(C(=O)Nc2ccc([C@H]3OCC(=O)N(C(C)C)[C@@H]3CO)cc2)cc1OC	-	-	-	-	-	0
CCN1C(=O)C(CC(=O)Nc2ccc(OC)cc2)N(CCCN2CCN(c3ccc(OC)cc3)CC2)C1=S (stereo unspecified)	0	32µM	50µM	?	0	0
O=C(Nc1ccc(S(=O)(=O)Nc2nccs2)cc1)c1ccc(=O)[nH]c1	?	50µM	?	-	0	0
CCOC(=O)c1ccc(NC(=O)CSc2nnc(COc3ccccc3)n2C)cc1	0	0	0	0[12.7 µM]	0	0
COc1ccc(NC(=O)CC2C(=O)N(c3ccc(OC)cc3)C(=O)N2C2CCCCC2)cc1 (stereo unspecified)	-	0	0	?	0	?
CCc1ccc(NC(=O)Nc2cc(C(=O)O)ccc2N2CC3CC(C2)c2cccc(=O)n2C3)cc1 (stereo unspecified)	0	0	0	0	0	0
CC(CCc1ccco1)NC(=O)Nc1cccc(F)c1 (stereo unspecified)	0	0	0	50µM	0	0
O=c1c(Cl)c(O)c2cccc3c4ccccc4n1c23	0	0	0	45µM	0	0
O=C(CSc1nnc(-c2cccs2)o1)Nc1cccc(C(F)(F)F)c1	-	0	0	0	0	0
COc1ccc(-c2cc(OC)c3ccccc3n2)cc1	0	0	0	0	0	45µM
O=[N+]([O-])c1cccc(-c2nnc3cccc(Cl)n23)c1	0	0	0	0	0	0
Cc1ccccc1N1CCN(CCN2C(=O)CC(=C3c4ccccc4-c4ccccc43)C2=O)CC1	0	-	?	-	?	0
O=C(O)c1cccc(S(=O)(=O)NCCC(c2ccccc2)c2ccccc2)c1	0	0	0	0	0	0
Cn1c(SCC(=O)O)nc2sc3c(c2c1=O)CCC3	0	0	0	0	0	0
SMILES	PLK1 PBD inh	BAZ2B inh	JMJD2A Tudor	G9a block	HP1b binding inh	12-LOX inh
Clc1ccc2nc(-c3nc(C4CCOC4)no3)cn2c1 (stereo unspecified)	-	-	-	-	-	0
C#CCN(C[C@@H]1[C@@H](OC(=O)NC2CC2)[C@@H](OC(=O)NC2CC2)CN(C(=O)OC(C)C)N1C(=O)OC(C)C)S(=O)(=O)c1ccc(C)cc1	21µM	-	-	-	-	0
COc1ccc(C2=CC(c3cc(OC)c(OC)c(OC)c3)NC(=S)N2)cc1 (stereo unspecified)	12µM	0	0[11.4 µM]	6.3µM	0	?
Cc1ccc2c(c1)N(CCCC(=O)Nc1cccc(C(F)(F)F)c1)C(=O)CO2	27µM	0	16µM!	0	0	?
Cc1noc(C)c1CSCC(=O)Nc1nc2c(F)cc(F)cc2s1	?	50.1µM	44.7µM	?	0	?
CCOC(=O)c1c(C)[nH]c2cc(Br)c(O)cc12	?	0	0	0	0	0
CC(C)(C)Sc1ccc(N)nc1	0	?	0	50µM	0	?
O=C(CCl)N1N=C(c2ccco2)CC1c1cccs1 (stereo unspecified)	0	0	0	10µM	0	-
CCOC(=O)c1sc2cc([N+](=O)[O-])cc(SCCO)c2c1N	0	0	0	0	0	0
Cc1cc2nc(-c3ccc(NC(=O)C(C)C)cc3)oc2cc1C	0	0	0	0	0	0

Screens as filed in PubChem.
